Among the data in PMC10726135, “HNF4α isoforms regulate the circadian balance between carbohydrate and lipid metabolism in the liver” are binding signal values, retold here.

The full ranking holds about 18,000 sequences; the median of “log2 normalized intensity” is about 0.39, and the highest 2% start at about 6.6. The sample holds the highest values, similar sequences and a random draw of the others, so the mix is not that of the screen.

This assay has as its target T1, HNF4alpha2 (COS-7 nuclear extract) (Homo sapiens, UniProt P41235 1-474).
T1 sequence: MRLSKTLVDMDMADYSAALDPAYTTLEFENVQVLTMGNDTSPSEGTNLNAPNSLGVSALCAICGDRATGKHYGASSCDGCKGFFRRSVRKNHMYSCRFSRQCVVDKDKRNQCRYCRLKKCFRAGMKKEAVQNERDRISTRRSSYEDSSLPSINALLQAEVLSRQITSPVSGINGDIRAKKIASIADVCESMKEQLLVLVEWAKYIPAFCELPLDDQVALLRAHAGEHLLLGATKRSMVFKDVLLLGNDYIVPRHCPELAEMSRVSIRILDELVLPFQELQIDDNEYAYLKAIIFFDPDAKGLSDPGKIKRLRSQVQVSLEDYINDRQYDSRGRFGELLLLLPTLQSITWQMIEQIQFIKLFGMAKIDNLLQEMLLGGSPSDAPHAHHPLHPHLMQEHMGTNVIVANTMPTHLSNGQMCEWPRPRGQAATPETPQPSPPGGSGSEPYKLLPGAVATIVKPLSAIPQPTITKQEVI
The experiment in a line: protein-binding microarray; COS-7 nuclear extract on double-stranded Agilent 4x180k PBM; binding buffer, salt, pH and temperature not given in the material; high values mean tight binding. To be noted: chain copies: 2; label: 3' end of strand 1 on the slide; dsDNA, one strand shown. Summed up: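 Binding signal was defined as the normalized, background-corrected gProcessedSignal reported by Agilent software. It came from nuclear extracts of COS-7 cells transiently transfected with a human HNF4α isoform expression vector, applied to a custom Agilent SurePrint G3 4x180k array. That array held ~44,000 test sequences in quadruplicate as double-stranded ~60-nt oligonucleotides, and bound HNF4α was imaged at 2-µm resolution on an Agilent G2565CA scanner.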
“GATAAGCGTATTTCAACCTTTGATCTATAAGCCTAGGGAGATTAGAGTATCGGTCGA”: the binding signal came out at 5.94 log2 normalized intensity.
The figure for “CTCCCAAGGTATCCTCCTAGAGTCCAAGGTGCCTAGGGAGATTAGAGTATCGGTCGA” is 2.68 log2 normalized intensity; for “TGTCACACACAGACTTGGGTTCAAAGAGCAGCCTAGGGAGATTAGAGTATCGGTCGA” it is 3.94 log2 normalized intensity.
The figure for “TCTCGCTGCTTCGGCCTTTGACCTCGTGATGCCTAGGGAGATTAGAGTATCGGTCGA” is 6.52 log2 normalized intensity.
The value for “TGGCCTGGGAACTTAGCGATTTGGAACCCAGCCTAGGGAGATTAGAGTATCGGTCGA” was 0.829 log2 normalized intensity.
For “GGACTTTGGGCTGTGTTTTGCCCCTGCAGAGCCTAGGGAGATTAGAGTATCGGTCGA”, the binding signal amounted to 3.66 log2 normalized intensity.
“TGATAGCCATCTGGTGGACTTTGCTCTGCTGCCTAGGGAGATTAGAGTATCGGTCGA”: the binding signal worked out at 7.44 log2 normalized intensity.
The value for “TGTAACTAACAACTGACCTTGCAGGCCAGGGCCTAGGGAGATTAGAGTATCGGTCGA” was -0.838 log2 normalized intensity; that for “TAGGTTATCTTTGGAGAATGCCTTTTGTGTGCCTAGGGAGATTAGAGTATCGGTCGA” was 2.15 log2 normalized intensity; that for “CTGGGATGAGATACCCATTCACATGACCTTGCCTAGGGAGATTAGAGTATCGGTCGA” was 3.29 log2 normalized intensity.
“TTCGGTGCTGACCTTTGTTCACATTTGTGCGCCTAGGGAGATTAGAGTATCGGTCGA”: the binding signal came out at 5.06 log2 normalized intensity.
The figure for “GGACTTTGGCCCTCAGCCCAATGTGGTAGGGCCTAGGGAGATTAGAGTATCGGTCGA” is 5.47 log2 normalized intensity; for “GGATGCCCTTTGACCTCTGCTTCCTGCTACGCCTAGGGAGATTAGAGTATCGGTCGA” it is 5.58 log2 normalized intensity; for “ACTGATCTCTGGCTTGATCCCTGAACTTTGGCCTAGGGAGATTAGAGTATCGGTCGA” it is 3.32 log2 normalized intensity.
The figure for “CCATCCTACAGGGTATGAATTTAACCTTTGGCCTAGGGAGATTAGAGTATCGGTCGA” is 4.2 log2 normalized intensity.
The figure for “AGGGGTTACTAGTGAGTTGGACTTTGGACCGCCTAGGGAGATTAGAGTATCGGTCGA” is 11.6 log2 normalized intensity.
In the case of “CTTCTGTTCAGGAGTTGTCTGTCCAGTTCAGCCTAGGGAGATTAGAGTATCGGTCGA”, the binding signal turned out to be 1.56 log2 normalized intensity.
The value for “CAGGGAGCCCTTATATCCACATGGGTCCAAGCCTAGGGAGATTAGAGTATCGGTCGA” was 2.29 log2 normalized intensity; that for “GTCAAAACTTTGTTTGAGTTCCAAAGTCCAGCCTAGGGAGATTAGAGTATCGGTCGA” was 6.99 log2 normalized intensity.
The value for “GATACAACGGTTCAAAGGACAGACTTTGGAGCCTAGGGAGATTAGAGTATCGGTCGA” was 3.39 log2 normalized intensity; that for “AAACTCTGAAGGCAAATTCTTAGAATTGCAGCCTAGGGAGATTAGAGTATCGGTCGA” was -0.775 log2 normalized intensity.
The figure for “CCCTCCTTAAGACCTAGATGGAATGTTGTGGCCTAGGGAGATTAGAGTATCGGTCGA” is 1.29 log2 normalized intensity; for “AGAGCAATCATGGGCCCACAGATGATCAAAGCCTAGGGAGATTAGAGTATCGGTCGA” it is -0.805 log2 normalized intensity; for “GCAGTTTAGAGAAAGGGTCAAAGGTTAAGCGCCTAGGGAGATTAGAGTATCGGTCGA” it is 8.4 log2 normalized intensity.
Consider “ATCCACCCATCCAAAGGTCAGCAATCTCAAGCCTAGGGAGATTAGAGTATCGGTCGA”, for which the binding signal is 2.93 log2 normalized intensity.
Take “AGGGCAAAGGTCACCAGCTAAGCTGTTACTGCCTAGGGAGATTAGAGTATCGGTCGA”: the binding signal was 5.12 log2 normalized intensity.
The value for “GCCTGCCCCTCTGACCTCTCCTCCTACCTTGCCTAGGGAGATTAGAGTATCGGTCGA” was 3.24 log2 normalized intensity.
Consider “TGGGTGGGGGAAGTGTGGTCAAGGGTCAGTGCCTAGGGAGATTAGAGTATCGGTCGA”, for which the binding signal is 4 log2 normalized intensity.
The figure for “CGAGTCAAGGGTCAATCCTCTCTTTGGAATGCCTAGGGAGATTAGAGTATCGGTCGA” is 2.31 log2 normalized intensity.
The value for “CGCCCCCCAGCGGAAGTCCAGTGGTGTCTTGCCTAGGGAGATTAGAGTATCGGTCGA” was 3.33 log2 normalized intensity; that for “GGGCTGAGGATGAGGACTTTGGTCTTATTAGCCTAGGGAGATTAGAGTATCGGTCGA” was 3.74 log2 normalized intensity; that for “GGCGTGACCCCCACTGCCTGCCTGCCAACTGCCTAGGGAGATTAGAGTATCGGTCGA” was 2.89 log2 normalized intensity.
The figure for “GCTGCCGCAGATCCCCGCTCCCCTCCCCCAGCCTAGGGAGATTAGAGTATCGGTCGA” is 6.45 log2 normalized intensity; for “CGCATTTCTGCTTCTTCTCATTCTTGGAATGCCTAGGGAGATTAGAGTATCGGTCGA” it is 1.39 log2 normalized intensity; for “TTGGACTTTGTACATTCCAAATACGATAATGCCTAGGGAGATTAGAGTATCGGTCGA” it is 5.36 log2 normalized intensity.
Take “TCTTGACCAGGCAAGCTTGACCTTTGATCCGCCTAGGGAGATTAGAGTATCGGTCGA”: the binding signal came out at 10.2 log2 normalized intensity.
Take “GAAAATATTTCTCTGAACTTTGACCTATAGGCCTAGGGAGATTAGAGTATCGGTCGA”: the binding signal was 8.62 log2 normalized intensity.
As for “CCCTGCCACTCTTTTTTAGACTTTGACCTCGCCTAGGGAGATTAGAGTATCGGTCGA”, the binding signal was found to be 10 log2 normalized intensity.
The value for “TCTCAAAAGTTTTTCCCTTCTGTTAGAATGGCCTAGGGAGATTAGAGTATCGGTCGA” was -0.592 log2 normalized intensity; that for “CGGGTATGTGGGGCGTGTGTTAGACTTTGGGCCTAGGGAGATTAGAGTATCGGTCGA” was 4.22 log2 normalized intensity; that for “AGTTATATCTTACCTCCTTCTCCCCCATGCGCCTAGGGAGATTAGAGTATCGGTCGA” was 4.87 log2 normalized intensity.
The value for “AATGATGATGACTTTTGACCCCAGGGGAAAGCCTAGGGAGATTAGAGTATCGGTCGA” was 5.51 log2 normalized intensity.
The value for “TCTTCTTCTGGGGACTTCGGTCTTTTTTCTGCCTAGGGAGATTAGAGTATCGGTCGA” was 2.18 log2 normalized intensity; that for “GGAAGTCCAGCATTCTTTTCCCCATACCAGGCCTAGGGAGATTAGAGTATCGGTCGA” was 1.33 log2 normalized intensity; that for “TTGGGTCACAATCACAAATGCCTTCAGGGGGCCTAGGGAGATTAGAGTATCGGTCGA” was 0.838 log2 normalized intensity.
